KinaseGlo FLuc: counter-screen: inhibitors of Kinase-Glo firefly luciferase | Q27757 | Kinase-Glo luciferase, ATP luminescence, 8 min | Potency, µM (series often up to 38.3 µM), without a hit: at the highest dose activity change, negative = inhibition, most hits filed as inhibitors | actives 0.28% (n = 200,000); further: on the % scale 0 is the no-effect control and ±100 the full control effect; nearly all actives have a fitted effect of over 60% in size
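Luminescence was the read-out, taken after 8-minute incubation at ambient temperature. Luciferase turned over luciferin with 10 uM ATP in imidazole pH 7.2 buffer containing KCl, MgCl2, Tween 20 and BSA.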
ELG1 genotox: inducers of genotoxicity in HEK293T ELG1-luciferase cells; Potency, µM (highest dose often 46 µM), inactives show at the top dose activity change, positive = activation, hits mostly activators; actives 1.3% (n = 330,000); HEK293T ELG1-luciferase reporter, luminescence, 16 h; further: % of control where 0% means no effect; nearly all actives have a fitted effect of over 60% in size
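Reporter readout depends on ELG1 protein level, which increases with genetic stress. After 16 hr compound exposure at 37 °C, luciferase activity was quantified using ONE-Glo.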
FLuc counter: firefly luciferase modulation, counter-screen for miR-21 project | Potency, µM (titrated, usually from 57.5 µM), for the others: at the highest dose activity change, negative = inhibition, actives largely listed as inhibitors | AID 588342 | purified FLuc, Km substrates, luminescence inhibition | actives 6.9% (n = 360,000);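 further: plate controls were vehicle for no effect and reference inhibitor for full effect; nearly all actives have a fitted effect of over 55% in size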
Target sequence (P08659 whole entry, looked up): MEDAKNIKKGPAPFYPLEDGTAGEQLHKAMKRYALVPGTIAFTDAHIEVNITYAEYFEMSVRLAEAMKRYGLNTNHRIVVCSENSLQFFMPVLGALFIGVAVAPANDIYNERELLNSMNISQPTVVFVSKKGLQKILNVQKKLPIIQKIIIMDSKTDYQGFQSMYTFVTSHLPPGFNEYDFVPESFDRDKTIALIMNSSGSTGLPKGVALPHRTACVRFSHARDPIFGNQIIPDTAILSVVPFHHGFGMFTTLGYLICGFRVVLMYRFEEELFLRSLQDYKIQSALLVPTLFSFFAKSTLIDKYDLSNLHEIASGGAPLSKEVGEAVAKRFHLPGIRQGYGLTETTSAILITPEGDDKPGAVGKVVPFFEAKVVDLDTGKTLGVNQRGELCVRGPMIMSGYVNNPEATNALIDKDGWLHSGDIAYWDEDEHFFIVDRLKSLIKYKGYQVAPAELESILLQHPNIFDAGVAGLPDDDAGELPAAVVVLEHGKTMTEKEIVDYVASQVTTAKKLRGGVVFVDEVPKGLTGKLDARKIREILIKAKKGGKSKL
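Purified P. pyralis luciferase, 10 nM final, with Km-level 10 uM D-luciferin and 10 uM ATP in 50 mM Tris acetate pH 7.5, 10 mM Mg acetate, 0.01% Tween-20, 0.05% BSA; 6-point qHTS titration about 60 µM downward; luminescence read.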
NPC1 promoter act: activates the NPC1 promoter; AID 485313; actives 2.4% (n = 320,000); Huh7 NPC1 promoter luciferase reporter, 24 h; Potency, µM (series often up to 9.22 µM), for inactives: at the highest dose activation, usual class: activators; further: % of control where 0% means no effect; nearly all actives have a fitted effect of over 60% in size
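Stably transfected Huh7 (NPC1 promoter→luciferase), 1500 cells/well in Opti-MEM + 10% FBS, 2 h settle, then compound 24 h at 37 °C. Luminescence after 10 min with Amplite reagent.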
SMN2 splice enh: increases expression of the SMN2 splice variant | HEK293 SMN2-luciferase splicing reporter, luminescence, 30-36 h | Potency, µM (top dose mostly 46.1 µM), inactives show at the highest dose activity change, positive = activation, hits mostly activators | actives 2.8% (n = 210,000) | AID 1458; further: % of control where 0% means no effect; nearly all actives have a fitted effect of over 55% in size
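HEK293 cells carry an SMN2 […]–luciferase reporter in which exon 7 inclusion puts luciferase in frame. Cells were plated 10-12 h before compound addition, then incubated 30-36 h at 37C. ONE-Glo luminescence was read; sodium butyrate at 4.5 mM final served as control.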
Rab9 promoter act: activates the Rab9 promoter. Huh7 Rab9 promoter-luciferase reporter, luminescence, 24 h. Potency, µM (series often up to 9.22 µM), for the others: at the highest dose activation, negative = inhibition, actives largely listed as activators. actives 2.8% (n = 320,000). AID 485297; further: % of control where 0% means no effect; nearly all actives have a fitted effect of over 60% in size
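Cell-based reporter: Huh7 stable for Rab9 promoter-driven luciferase, plated in reduced-serum medium with 10% FBS at 1500 cells/well, compound-treated 24 h at 37 °C, luminescence read after 10 min reagent.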
Numbers without * were called inactive; ? = inconclusive; / = no result given; [ ] = remark or other dose. Rows were chosen to be rich in hits. Some 7.5% of all compounds tested hit in one or more screens of this group. The call rests on the fitted dose curve; in most records, active means well fitted curve in the direction sought with a large enough effect; inconclusive means small, poorly fitted or top-dose-only effect, or another doubt; inactive means no such curve, though single readings can be large; an effect the other way counts as inactive or inconclusive. Potency means the concentration at half of the fitted maximal effect.

SMILES | KinaseGlo FLuc | ELG1 genotox | FLuc counter | NPC1 promoter act | SMN2 splice enh | Rab9 promoter act
CCCc1nc2oc3ccccc3c(=O)c2c(=O)n1-c1ccc(C)cc1 | / | ? | -27.6% | 16.7% | / | ?
Cc1csc(NC(=O)c2cncc(Br)c2)n1 | -2.1% | ? | 9.53µM* | 2.82µM* | 12.6µM* | 1.12µM*
Cc1cc(C)c(C(=O)CSc2nnc(N)s2)cc1C | / | 8.6% | -18.5% | 23.3% | / | 14.9%
COc1ccccc1CNC(=O)CCC1N=C2c3ccccc3N=C(SCc3ccc(Cl)cc3)N2C1=O (stereo not given) | / | / | 1.2% | / | / | /
O=C(Cc1cccs1)N=Nc1c(O)[nH]c2ccccc12 | / | 9.6% | ? | 10.3% | / | 24.9%
O=C(Nc1ccccc1C(=O)Nc1ccccc1C(=O)O)c1ccccc1 | / | -18.1% | 15.1µM* | -5.5% | / | 2.7%
COc1cccc(/C=C/C(=O)c2ccc(NS(=O)(=O)c3ccc(C)cc3)cc2)c1 | -1.3% | -0.4% | 13.5µM* | -5.4% | -48.1% | -12.7%
CCCCOc1ccc(C(=O)Nc2ccc(-c3nc4ccccc4s3)cc2C)cc1 | / | / | -15.7% | / | -15.0% | /
CCS(=O)(=O)c1ccc2oc(Nc3cccc(OC)c3)nc2c1 | -8.5% | 7.1% | 16.9µM* | 9.6% | 17.0% | ?
Nc1ccc2oc3ccccc3c2c1 | 0.7% | 22.5% | ? | ? | 11.2µM* | ?
CC(C)n1c(-c2ccc(N(C)C)cc2)nc2ccccc21 | -9.7% | 18.2% | 7.57µM* | 1.1% | 10.0% | ?
O=C(NNC(=S)NC(=O)c1ccco1)c1ccc(NC(=O)c2ccccc2)cc1 | -0.4% | -6.2% | ? | -1.0% | -27.4% | -5.6%
CCOc1ccc(C2CC(=O)Nc3c2c(=O)[nH]c2ncnn32)cc1 (stereo not given) | / | / | -7.5% | / | -2.8% | /
CN(C)C(=O)c1cc(C(=O)c2ccc(F)cc2Cl)c[nH]1 | / | 13.5% | ? | ? | / | 24.5%
Cn1c(=S)[nH]c2scc(-c3cccs3)c2c1=O | -3.6% | -5.6% | ? | -11.9% | 12.0% | 3.2%
O=C(CSc1ncn[nH]1)c1cc2ccccc2o1 | -0.2% | 2.9% | ? | -2.7% | -2.3% | 19.2%
COc1ccc(NC(=O)c2cc(C)n(Cc3cccs3)c2C)cc1 | / | ? | 0.849µM* | 0.562µM* | / | 0.316µM*
CC(C)(C)NC(=O)c1ccccc1NC(=O)c1ccc2c(c1)OCO2 | 0.2% | 3.1% | -6.0% | -4.5% | -3.6% | -5.3%
Cc1ccc2nc(-c3ccc4c(c3)NC(=O)CO4)cn2c1 | / | ? | 0.849µM* | 1.58µM* | / | 1.12µM*
Cc1c(Cl)cccc1NC(=O)Cc1ccc([N+](=O)[O-])cc1 | -2.9% | -0.4% | -7.1% | -10.5% | -5.2% | 13.8%
CC(C)COc1ccc(C(=O)Nc2cccc(-c3nc4ccccc4[nH]3)c2)cc1 | / | / | ? | / | -14.8% | /
CCOC(=O)c1nc(N2CCN(c3ccc(F)cc3)CC2)c2c(C)noc2n1 | / | / | -6.5% | / | / | /
CNC(C)C#Cc1c(-c2cc(OC)c(OC)c(OC)c2)noc1C (stereo not given) | / | 9.2% | -0.3% | -4.2% | / | -1.1%
COc1ccc2oc(=O)c(-c3cn4ccc(C)cc4n3)cc2c1 | -4.3% | 20.6µM* | ? | ? | -9.9% | 3.16µM*
COc1ccc(-c2cc(C(=O)OCC(=O)N(C)C)c3ccccc3n2)cc1 | 2.6% | -1.4% | 9.53µM* | 4.3% | ? | 23.2%
SMILES | KinaseGlo FLuc | ELG1 genotox | FLuc counter | NPC1 promoter act | SMN2 splice enh | Rab9 promoter act
COc1ccccc1NC(=O)c1sc2nc3c(c(C(F)(F)F)c2c1N)CN(C(C)=O)CC3 | / | / | 0.4% | / | -1.9% | /
CC(C)(C)NC(=O)c1ccccc1NC(=O)C1CC(=O)N(C2CCCCC2)C1 (stereo not given) | / | 0.3% | 1.8% | 1.2% | / | -0.1%
CC(C)(C)C(=O)COc1ccccc1[N+](=O)[O-] | 1.2% | 0.2% | 2.0% | 9.7% | 8.8% | 2.9%
CC(C)(C)C(=O)Nc1cccc(-c2nc3ccccc3[nH]2)c1 | -3.1% | 0.4% | 15.1µM* | 10.7% | 28.6% | 5.4%
COc1cc(C(=O)Nc2cc(C)c(O)c(-c3nc4ccccc4s3)c2)cc(OC)c1OC | / | / | -10.8% | / | 13.5% | /
N#C/C(C(=O)c1ccccc1)=C1/CCCCCN1 | -8.2% | ? | 21.3µM* | ? | ? | 2.51µM*
CCN(C(=O)Cc1ccccc1OC)c1nnc(-c2ccncc2)s1 | -1.5% | -1.9% | -18.3% | -0.8% | -28.6% | 2.3%
Cc1cccc2nc(CSCc3ccco3)cn12 | 5.4% | ? | 7.57µM* | 1.12µM* | 11.2µM* | 2.24µM*
O=C(/C=C/c1ccc2c(c1)OCO2)N1CCN(c2ccc(Cl)cc2)CC1 | 1.9% | 2.4% | -2.8% | -1.5% | -36.2% | -2.3%
CCCOc1ccc(OC(=O)c2sc3ncn(Cc4cccc(F)c4)c(=O)c3c2C)cc1 | / | / | 4.5% | / | / | /
Cc1cccc(C)c1NC(=O)CNC(=O)CNC(=O)c1ccc2c(c1)OCO2 | / | -5.9% | 1.9% | 0.0% | / | -8.5%
COc1ccc(-c2csc(COC(=O)C(C)(C)C)n2)cc1 | / | 5.7% | 2.39µM* | 23.9% | / | ?
Cc1ccc(NC(=S)NNC(=O)c2nn(C)c(C)c2Cl)cc1 | -0.6% | 16.2% | -1.6% | ? | ? | 3.16µM*
CCOc1ccc(OCCSc2nnnn2-c2ccccc2)cc1 | 0.8% | 6.4% | ? | 9.0% | / | 6.3%
O=C1C2CC=CCC2C(=O)N1Cc1ccccc1 (stereo not given) | 5.4% | -0.4% | 2.8% | -3.5% | -18.1% | -0.3%
COc1cc2c(cc1OC)CN(c1ccc(C(F)(F)F)cn1)CC2 | / | ? | 16.9µM* | 26.7% | / | 17.2%
CCOc1ccc(N(C(=O)c2snc(C(N)=O)c2N)C(C(=O)NCC2CCCO2)c2ccc(C)o2)cc1 (stereo not given) | / | 0.1% | 13.5µM* | 0.1% | / | 1.4%
N#C/C(=C\c1ccncc1)c1nc2ccccc2[nH]1 | -7.7% | -0.4% | ? | 4.3% | 17.5% | -2.0%
COc1ccc(/C=N/Nc2nc(-c3cccnc3)nc3ccccc23)c(OC)c1 | / | -9.6% | 2.39µM* | 1.5% | / | 1.1%
CN(CCC1CCOCC1)C(=O)c1cc(COc2c(F)cccc2F)on1 | / | 4.9% | -6.4% | -1.5% | / | 13.7%
O=C1C2CC=CCC2C(=O)N1Cc1nnc(-c2ccc(Cl)cc2)o1 (stereo not given) | 0.6% | ? | 19µM* | 12.3% | 23.6% | ?
C/C(=N/N=C/c1ccccc1O)c1ccccc1O | / | 6.51µM* | 1.07µM* | 24.6% | / | ?
Cc1ccc(-c2nc(Nc3ccc(N4CCOCC4)cc3)c3ccccc3n2)cc1 | / | -6.9% | 23.9µM* | 0.4% | / | -3.2%

Bioassay records (PubChem BioAssay)
